Inconclusive results are not listed. A call without a number means that no potency is given here. A number with no mark means an inactive call. Calls of active or inactive are those of the source. Calls come from the whole dose curve; as a rule, active = well fitted inhibition curve with a large enough effect; inconclusive = small, poorly fitted or top-dose-only effect; inactive = no such curve, though single readings can be large or run the other way.
Assay: Primary qHTS for inhibitors of nuclear receptor binding SET domain protein 2 (NSD2) in an RCH-ACV wild type WT cells (2C) (AID 1645877); note: nearly all actives have a fitted effect of over 70% in size
Settings: RCH-ACV (leukaemia line) NSD2 WT (2C) viability, CellTiter-Glo, 72 h; series mostly up to 44.9 µM
Potency is the fitted concentration of half-maximal effect.

Row | SMILES | Potency | activity change, negative = cell killing | outcome
1 | COC(=O)/C=C/C12COC(C)(C)C1C(O)C(OC(C)=O)C1(C)C2CCC2(C)C(c3ccoc3)OC(=O)C3OC321 (centres undefined) | inactive | – | –
2 | C[C@@H]1C[C@@H]2O[C@H]2/C=C\C=C\C(=O)Cc2c(Cl)c(O)cc(O)c2C(=O)O1 | 450 nM (active) | – | –
3 | CC12CCC(C(OC3OC(COC4OCC(O)(CO)C4O)C(O)C(O)C3O)C1)C(C)(C)O2 (centres undefined) | inactive | – | –
4 | COC(=O)C12CCC(C)C(C)C1C1=CCC3C4(C)CCC(OC(C)=O)C(C)(C)C4CCC3(C)C1(C)CC2 (centres undefined) | inactive | – | –
5 | COC(=O)C12C(=O)C(C)=C(O)C1(C)C(C)=CC1C3(CO)CCC(O)C(C)(C)C3CCC12C (centres undefined) | inactive | – | –
6 | COc1cc(O)c2c(c1)C1=C[C@H](O)[C@@H](O)C[C@]1(C)OC2=O | inactive | – | –
7 | CC(C)=CCC/C(C)=C/Cc1ccc(O)c(C2OC(=O)c3cc(C(=O)O)cc(O)c32)c1O (centres undefined) | inactive | – | –
8 | CC(C)=CCC[C@](C)(O[C@@H]1O[C@H](CO)[C@@H](O)[C@H](O)[C@H]1O)[C@H]1CC[C@]2(C)[C@@H]1[C@H](O)CC1[C@@]3(C)CC[C@H](O)C(C)(C)C3[C@@H](O[C@@H]3O[C@H](CO)[C@@H](O)[C@H](O)[C@H]3O)C[C@]12C (some centres undefined) | inactive | – | –
9 | CC1(C)CCC2(C(=O)OC3OC(CO)C(O)C(O)C3O)CCC3(C)C(=CCC4C5(C)CCC(O)C(C)(C(=O)O)C5CCC43C)C2C1O (centres undefined) | inactive | – | –
10 | C=C1C[C@]23C[C@H]1CC[C@H]2C1=C[C@H]2OC(=O)[C@@](C)([C@H]1[C@@H]3C(=O)O)[C@H]2O | inactive | – | –
11 | CC(=O)N[C@H]1[C@H](O[C@H]2CC[C@@]3(C)C(CC[C@]4(C)C3CC=C3C5CC(C)(C)CC[C@]5(C(=O)O)[C@H](O)C[C@]34C)C2(C)C)O[C@H](CO[C@@H]2OC[C@H](O)[C@H](O)[C@H]2O[C@@H]2OC[C@@H](O)[C@H](O)[C@H]2O)[C@@H](O)[C@@H]1O (some centres undefined) | – | 3.06% [at 9.23 µM] | –
12 | CNC12CC3C[C@@](C)(C1)C[C@](C)(C3)C2 | inactive | – | –
13 | CC(C)(O[C@@H]1O[C@H](CO)[C@@H](O)[C@H](O)[C@H]1O)C(OC(=O)/C=C\c1ccc(O)cc1)C(=O)OCc1ccc(O[C@@H]2O[C@H](CO)[C@@H](O)[C@H](O)[C@H]2O)cc1 (some centres undefined) | inactive | – | –
14 | Cc1ccc(C)c(OCCn2cc(C(=O)O)c3ccccc32)c1 | inactive | – | –
15 | C=CC(C)(C)C12C=C(OC)C(=O)N3C(C(C)C)C(=O)NC31N(OC)c1ccccc12 (centres undefined) | inactive | – | –
16 | CC1C(=O)OCC2=CCN3CCC(OC(=O)C(C)(O)C1(C)O)C23 (centres undefined) | inactive | – | –
17 | CCCCCCOc1cc2c(cc1N(C)c1ncc(C(=O)O)cn1)C(C)(C)CCC2(C)C | inactive | – | –
18 | CC(CO)C1CCC2(C)CC3C(CO)CC(O)C3C(C)(O)C/C=C/12 (centres undefined) | inactive | – | –
19 | O=C(CC(c1ccccc1)c1ccccc1)N1CCN(C(c2ccccc2)c2ccccc2)CC1 | 8170 nM (active) | – | –
20 | COCC1OC(OC(C)(C)C2CCC3(C)C=C(C4CCC5C4(C)CC(O)C4OC(C(C)(C)OC6OC(CO)C(O)C(O)C6NC(C)=O)CCC45C)CCC3O2)C(NC(C)=O)C(O)C1O (centres undefined) | – | – | inactive [at 9.23 µM]
21 | CN(C)CCn1cc(S(=O)(=O)c2cccc(F)c2)c2cccnc21 | inactive | – | –
22 | c1ccc(-c2ncc(CN3CCN(c4ncccn4)CC3)[nH]2)cc1 | inactive | – | –
23 | Cc1cnc(NC(=O)Nc2cc(Br)c(C)cc2OCC2CNCCO2)cn1 (centres undefined) | 578 nM (active) | – | –
24 | Nc1nc2c(c(=O)[nH]1)C[C@@H](CCc1ccc(C(=O)N[C@@H](CCC(=O)O)C(=O)O)cc1)CN2 | 9.2 nM (active) | – | –
25 | COc1cc(Br)c(Nc2nc(-c3c(C)nc4ncccn34)cs2)c(Br)c1 | 2050 nM (active) | – | –
26 | O=C(Nc1ccc(-c2ccncc2)cc1)N[C@H](CO)c1ccccc1 | 23000 nM (active) | – | –
27 | C=CC(C)(C)c1[nH]c2cc3c(cc2c1CC1NC(=O)C2CCCN2C1=O)C=CC(C)(C)O3 (centres undefined) | inactive | – | –
28 | CC1(C)C2CC=C(COC3OC(COC4OCC(O)(CO)C4O)C(O)C(O)C3O)C1C2 (centres undefined) | inactive | – | –
29 | C[C@@H]1O[C@@H](O[C@H]2[C@H](O)[C@@H](O[C@@H]3O[C@H](CO)[C@@H](O)[C@H](O[C@@H]4O[C@H](CO)[C@@H](O)[C@H](O)[C@H]4O)[C@H]3O)[C@H](O[C@H]3CC[C@@]4(C)C(=CC[C@@H]5C4CC[C@@]4(C)C5C[C@@H]5OC6(CC[C@@](C)(CO[C@@H]7O[C@H](CO)[C@@H](O)[C@H](O)[C@H]7O)O6)[C@@H](C)[C@@H]54)C3)O[C@@H]2CO)[C@H](O)[C@H](O)[C@H]1OC1OC(CO)C(O)C(O)C1O (some centres undefined) | – | – | inactive [at 9.23 µM]

— PubChem BioAssay (NCATS)
